# Measured values published in article PMC9838217, “Structure of SALL4 zinc finger domain reveals link between AT-rich DNA binding and Okihiro syndrome”.
# Positions count from the first letter of the chain named.
# Columns and labels:
# [1] = target: T1, SALL4 ZFC4 G921D (HT-SELEX) (Mus musculus, UniProt Q8BX22 870-940, G921D); experiment: HT-SELEX; high values mean tight binding; conditions: protein: recombinant; vector His6-GST; dsDNA, one strand shown
# T1 sequence: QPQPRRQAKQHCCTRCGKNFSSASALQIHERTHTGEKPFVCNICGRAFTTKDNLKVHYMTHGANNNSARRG
# How it was run: (§1)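 Recombinant mouse SALL4 zinc finger cluster 4 (residues 870–940, 1 µg), purified, was mixed with library DNA (1.5 µg in the first cycle, 200 ng thereafter) in 100 µl of buffer containing 10 mM Tris–HCl pH 7.5, 50 mM NaCl, poly(dI-dC) and DTT, and left for 10 min at room temperature. Complexes were captured on Ni2+ beads, washed, amplified by PCR and reselected for up to 6 cycles in triplicate, after which MiSeq sequencing and a 6-mer scan followed. Binding signal is the read fraction of each canonical k-mer, given as fold change relative to the starting random library.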
# [2] = target: T2, SALL4 ZFC4 R900W (HT-SELEX) (Mus musculus, UniProt Q8BX22 870-940, R900W); experiment: HT-SELEX; high values mean tight binding; conditions: protein: recombinant; vector His6-GST; dsDNA, one strand shown
# T2 sequence: T1 sequence with R31W, D52G
# How it was run: as §1
Sequence,binding signal [1],binding signal [2]
AATCAG,1.32 ± 0.103 fold-change vs cycle 0,–
AAGATG,1.39 ± 0.12 fold-change vs cycle 0,–
AAACGA,1.16 ± 0.0214 fold-change vs cycle 0,1.16 ± 0.0331 fold-change vs cycle 0
GAAAAC,1.19 ± 0.0327 fold-change vs cycle 0,–
ACTAGG,1.01 ± 0.0534 fold-change vs cycle 0,–
ATGCAA,–,1.18 ± 0.0732 fold-change vs cycle 0
AATCCT,1.47 ± 0.113 fold-change vs cycle 0,–
CTCTTC,1.238 ± 0.012 fold-change vs cycle 0,–
ATAGCA,–,1.21 ± 0.0922 fold-change vs cycle 0
CTCAAA,–,1.2 ± 0.0701 fold-change vs cycle 0
AGGTAA,1.45 ± 0.089 fold-change vs cycle 0,–
AAGGGT,1.01 ± 0.0322 fold-change vs cycle 0,–
AGCATA,1.26 ± 0.0447 fold-change vs cycle 0,–
AACTGA,1.35 ± 0.0948 fold-change vs cycle 0,–
AAGGAT,1.54 ± 0.145 fold-change vs cycle 0,–
GATCAA,1.36 ± 0.0523 fold-change vs cycle 0,–
ACTCCA,–,1.03 ± 0.0645 fold-change vs cycle 0

Sequence,binding signal [1],binding signal [2]
CATGAA,1.36 ± 0.0809 fold-change vs cycle 0,–
ATCCTG,–,1.02 ± 0.0483 fold-change vs cycle 0
ATGTAG,1.34 ± 0.129 fold-change vs cycle 0,–
ATACCA,–,1.39 ± 0.0221 fold-change vs cycle 0
ACGAAA,–,1.12 ± 0.0308 fold-change vs cycle 0
GCATAA,–,1.11 ± 0.0331 fold-change vs cycle 0
AATACC,1.3 ± 0.0234 fold-change vs cycle 0,–
CATCTC,–,1.01 ± 0.0376 fold-change vs cycle 0
GAGGAA,1.03 ± 0.0774 fold-change vs cycle 0,–
ACATGT,1.4 ± 0.056 fold-change vs cycle 0,–
AATACG,–,1.11 ± 0.0569 fold-change vs cycle 0
AGTCAG,0.958 ± 0.0631 fold-change vs cycle 0,–
AACTAG,1.31 ± 0.0994 fold-change vs cycle 0,–
ATGGAG,–,1.04 ± 0.0611 fold-change vs cycle 0
ACTTCA,1.4 ± 0.125 fold-change vs cycle 0,–
CCTATA,1.35 ± 0.0515 fold-change vs cycle 0,–
AAGGTA,1.42 ± 0.11 fold-change vs cycle 0,–
